Results published in PubChem BioAssay (NCATS).
Results filed as inconclusive are left out. The source made the active and inactive calls. Calls come from the whole dose curve; as a rule, active = well fitted inhibition curve with a large enough effect; inconclusive = small, poorly fitted or top-dose-only effect; inactive = no such curve, though single readings can be large or run the other way.

Tests used:
[1] = target: Cytochrome P450 2C9 (Homo sapiens) (UniProt P11712); assay: qHTS Assay for Inhibitors and Substrates of Cytochrome P450 2C9 (AID 883); conditions: recombinant CYP2C9, luciferin-H luminescence, 60 min; series mostly up to 11.4 µM; note: nearly all actives have a fitted effect of over 60% in size
Chain of Cytochrome P450 2C9 (Homo sapiens) (P11712 whole entry, looked up): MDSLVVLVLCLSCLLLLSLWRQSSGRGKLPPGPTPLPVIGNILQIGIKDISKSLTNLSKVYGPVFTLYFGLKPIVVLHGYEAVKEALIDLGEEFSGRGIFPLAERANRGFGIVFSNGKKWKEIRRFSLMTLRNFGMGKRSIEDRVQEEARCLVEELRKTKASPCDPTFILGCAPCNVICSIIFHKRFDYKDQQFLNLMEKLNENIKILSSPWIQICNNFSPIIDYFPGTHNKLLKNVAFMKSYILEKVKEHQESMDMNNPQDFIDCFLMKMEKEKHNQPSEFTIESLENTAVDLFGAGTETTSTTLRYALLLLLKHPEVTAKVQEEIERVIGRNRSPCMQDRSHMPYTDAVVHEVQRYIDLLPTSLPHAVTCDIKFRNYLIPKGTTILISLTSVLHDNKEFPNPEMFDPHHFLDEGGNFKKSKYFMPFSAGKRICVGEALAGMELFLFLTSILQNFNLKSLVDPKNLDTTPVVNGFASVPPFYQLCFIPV
Outline: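 A luminogenic readout tracked human CYP2C9 (10nM) converting deoxyluciferin (100uM, at KM) in 25mM KPO4 during 60 min at 37C with regenerated NADPH. Values normalized to 57uM sulphaphenazole as complete inhibition.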

[2] = target: Cytochrome P450 3A4 (Homo sapiens) (UniProt P08684); assay: qHTS Assay for Inhibitors and Substrates of Cytochrome P450 3A4 (AID 884); conditions: recombinant CYP3A4, Luciferin-PPXE luminescence; series mostly up to 57.1 µM; note: nearly all actives have a fitted effect of over 50% in size
Chain of Cytochrome P450 3A4 (Homo sapiens) (P08684 whole entry, looked up): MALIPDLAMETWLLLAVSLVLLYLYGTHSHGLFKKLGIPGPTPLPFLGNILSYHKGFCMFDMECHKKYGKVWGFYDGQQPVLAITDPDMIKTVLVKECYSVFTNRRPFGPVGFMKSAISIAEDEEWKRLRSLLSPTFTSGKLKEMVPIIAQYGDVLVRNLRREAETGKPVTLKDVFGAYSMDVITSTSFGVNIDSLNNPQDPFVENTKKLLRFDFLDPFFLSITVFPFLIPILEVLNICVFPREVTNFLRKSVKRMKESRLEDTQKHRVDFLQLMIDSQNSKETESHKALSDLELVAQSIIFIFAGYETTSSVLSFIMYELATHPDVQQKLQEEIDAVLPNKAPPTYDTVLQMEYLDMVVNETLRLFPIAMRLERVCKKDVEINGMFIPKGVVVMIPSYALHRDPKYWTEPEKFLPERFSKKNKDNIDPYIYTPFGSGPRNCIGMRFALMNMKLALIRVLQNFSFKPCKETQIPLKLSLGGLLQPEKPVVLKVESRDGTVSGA
Outline: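 Luminescent readout of luciferin produced by CYP3A4 (20 nM) dealkylation of Luciferin-PPXE, 25 uM (its KM). NADPH-driven reaction ran 60 min at RT after 10 min compound preincubation; data scaled to 57 uM ketoconazole as 100% inhibition.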

[3] = target: Cytochrome P450 2D6 (Homo sapiens) (UniProt P10635); assay: qHTS Assay for Inhibitors and Substrates of Cytochrome P450 2D6 (AID 891); conditions: recombinant CYP2D6, luciferin-ME EGE luminescence; series mostly up to 11.4 µM;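 note: luciferin methyl ether substrate demethylated by CYP2D6 with NADPH regeneration; nearly all actives have a fitted effect of over 60% in size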
Chain of Cytochrome P450 2D6 (Homo sapiens) (P10635 whole entry, looked up): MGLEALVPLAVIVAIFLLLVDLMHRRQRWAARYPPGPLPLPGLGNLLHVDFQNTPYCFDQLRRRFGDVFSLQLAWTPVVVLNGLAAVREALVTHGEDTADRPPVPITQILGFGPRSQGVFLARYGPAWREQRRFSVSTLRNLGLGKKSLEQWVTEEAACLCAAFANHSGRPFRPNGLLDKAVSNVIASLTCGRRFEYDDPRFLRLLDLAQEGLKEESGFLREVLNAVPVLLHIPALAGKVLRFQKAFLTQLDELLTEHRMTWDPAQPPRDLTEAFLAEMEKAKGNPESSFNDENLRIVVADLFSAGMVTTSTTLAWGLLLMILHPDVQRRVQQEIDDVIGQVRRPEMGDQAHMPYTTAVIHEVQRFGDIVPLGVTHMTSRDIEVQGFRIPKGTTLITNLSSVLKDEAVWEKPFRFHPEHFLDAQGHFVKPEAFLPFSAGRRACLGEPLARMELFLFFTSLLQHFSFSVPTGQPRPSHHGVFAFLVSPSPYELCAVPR
Outline: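 Luminescent read-out of luciferin formed by 5 nM human CYP2D6 demethylating 30 uM Luciferin-ME EGE (Km level) over 60 min at room temperature after NADPH regeneration addition. Data normalized to full inhibition by 1.43 uM quinidine.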

[4] = target: Cytochrome P450 2C19 (Homo sapiens) (UniProt P33261); assay: qHTS Assay for Inhibitors and Substrates of Cytochrome P450 2C19 (AID 899); conditions: recombinant CYP2C19, luciferin-H EGE luminescence; series mostly up to 11.4 µM; note: nearly all actives have a fitted effect of over 60% in size
Chain of Cytochrome P450 2C19 (Homo sapiens) (P33261 whole entry, looked up): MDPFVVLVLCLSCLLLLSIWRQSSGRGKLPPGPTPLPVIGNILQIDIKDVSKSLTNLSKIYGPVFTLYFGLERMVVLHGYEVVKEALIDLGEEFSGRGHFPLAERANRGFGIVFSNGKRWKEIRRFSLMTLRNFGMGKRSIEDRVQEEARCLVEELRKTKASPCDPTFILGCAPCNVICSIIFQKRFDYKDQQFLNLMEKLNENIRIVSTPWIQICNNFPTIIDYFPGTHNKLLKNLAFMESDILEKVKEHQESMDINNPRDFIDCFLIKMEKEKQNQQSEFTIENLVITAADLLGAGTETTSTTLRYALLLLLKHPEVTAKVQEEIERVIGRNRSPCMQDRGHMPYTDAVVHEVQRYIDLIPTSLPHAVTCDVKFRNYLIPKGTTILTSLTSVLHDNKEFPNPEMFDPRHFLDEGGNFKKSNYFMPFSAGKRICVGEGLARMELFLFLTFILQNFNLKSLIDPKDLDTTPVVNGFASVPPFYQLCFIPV
Outline: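 NADPH-dependent conversion of Luciferin-H EGE (10uM, at KM) by 5nM enzyme in 50mM KPO4, 60 min at 37C following 10 min compound preincubation. Stopped with luciferin detection buffer; luminescence read after 20 min.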
% is set by controls: 0 for no effect and ±100 for the full control effect.

CCOC(=O)[C@]1(C(/C=C/c2ccco2)NC(=O)OC)CCCC1=O (stereo not given in full)
inactive: Potency [1] | activity change, negative = inhibition [2] -21.5% [at 11.4 µM] | Potency [3]

CC(=O)Nc1ccc(C2NC(C(=O)O)CCC2C)cc1 (stereo not given)
inactive: Potency [1] | activity change, negative = inhibition [2] -21% [at 11.4 µM] | Potency [3] | Potency [4]

COC(=O)NC(c1ccccc1)C(C#N)C(=O)OC (stereo not given)
inactive: Potency [1] | activity change, negative = inhibition [2] -16.5% [at 11.4 µM] | Potency [3]

C=C(C)CC1(c2ccccc2)Oc2ccccc2-c2nc3cc(Cl)c(Cl)cc3nc21 (stereo not given)
inactive: Potency [1] | activity change, negative = inhibition [2] -4.89% [at 11.4 µM] | Potency [3] | Potency [4]

OCC1OC(C#Cc2ccccc2)C=CC1OCc1ccccc1 (stereo not given)
inactive: Potency [1] | activity change, negative = inhibition [2] -24.2% [at 11.4 µM] | Potency [3]

OCC1OC(c2ccccc2)C=CC1Oc1cc(Cl)cc(Cl)c1 (stereo not given)
inactive: Potency [1] | activity change, negative = inhibition [2] 5.16% [at 11.4 µM] | Potency [3]

CCC(=O)[C@@]1(O)C(=O)N2C(=C3C(=O)OCCC31)N(Cc1ccccc1)C(C)=C(C(=O)OC)C2c1ccccc1 (stereo not given in full)
inactive: Potency [1] | activity change, negative = inhibition [2] -16% [at 11.4 µM] | Potency [3] | Potency [4]

CCOC(=O)CCCCC1=CC2=CC(=O)C(C)(O)C(=O)C2=CO1 (stereo not given)
inactive: Potency [1] | activity change, negative = inhibition [2] -20.4% [at 11.4 µM] | Potency [3]

COc1cccc(C2NC(C(=O)O)CCC2C)c1 (stereo not given)
inactive: Potency [1] | activity change, negative = inhibition [2] -16.8% [at 11.4 µM] | Potency [3] | Potency [4]

COC(=O)NC(CC(C)=O)c1ccco1 (stereo not given)
inactive: Potency [1] | activity change, negative = inhibition [2] -19.2% [at 11.4 µM] | Potency [3] | Potency [4]
